Results filed as inconclusive are left out. Entries that show only a call come without a potency. Active and inactive are the calls of the source. The call rests on the fitted dose curve; in most records, active means well fitted cell-killing curve with a large enough effect in the repeat runs; inconclusive means weak or mixed curves, or effect the other way; inactive means flat fitted curve, though single readings scatter.

The nature of this assay: cAMP Responsive Elements (CRE) small molecule agonists, cell-based qHTS assay: qHTS cell viability counter screen (AID 2060914). Further: nearly all actives have a fitted effect of over 50% in size. The conditions noted are these: CRE-bla HEK293T viability, CellTiter-Glo luminescence, 5 h; series mostly up to 92.4 µM. In short, it runs like this: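 CRE-bla HEK293T cells in 10% dialyzed FBS medium were exposed to compounds for 3 h at 37C after 18 h plating. CellTiter-Glo was then added in the same wells, and luminescence was read after 30 min at room temperature.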
(In general: In qHTS, concentration-response curves come from the screen itself.)
`C[C@]12CCC(=O)C=C1CC[C@@H]1[C@@H]2[C@@H](O)C[C@@]2(C)[C@H]1CC[C@]2(O)C(=O)CO`: the Potency result is “inactive”.
Turning to `CC(=O)Oc1ccc(C(C)=O)cc1`, the Potency entry was “inactive”.
Then `CCCCC(CC)COC(=O)c1ccc(O)cc1` (configuration not stated), with “inactive”.
Turning to `O=C(O)c1cc(O)c2ccccc2c1O`, the Potency result is “inactive”.
Then `C[Si]1(C)O[Si](C)(C)O[Si](C)(C)O1`, with “inactive”.
Then `O=C1CCCCCCCCCCCC(=O)OCCO1`, with “inactive”; and `CC1=Nc2ccccc2C1(C)C`, with “inactive”; and `O=C1CCCCCN1SSN1CCCCCC1=O`, with “inactive”.
Take `O=C(O)c1c(Cl)cccc1Cl`: the Potency result is “inactive”.
On to `CC(=O)O[C@@H]1C[C@@H]2CC[C@@]1(C)C2(C)C`, for which the Potency entry is “inactive”.
The value for `CN(C)CCCN1c2ccccc2CCc2ccc(Cl)cc21` was “inactive”; that for `C[C@H]1[C@H]2CC[C@H]3[C@@H]4CC=C5C[C@@H](N(C)C)CC[C@]5(C)[C@H]4CC[C@]23CN1C` was “inactive”.
Consider `CC(C)(C)c1cc(O)c(C(C)(C)C)cc1O`, for which the Potency result was “inactive”.
The value for `CC(C)(C)c1ccc(OCC2CO2)cc1` (configuration not stated) was “inactive”.
For `Cc1c(N)cccc1N`, the Potency entry is “inactive”.
The value for `CCc1cc(Cc2cc(CC)cc(C(C)(C)C)c2O)c(O)c(C(C)(C)C)c1` was “inactive”; that for `CS(=O)(=O)c1ccc([C@@H](O)[C@@H](CF)NC(=O)C(Cl)Cl)cc1` was “inactive”; that for `CCc1cccc2c3c([nH]c12)C(CC)(CC(=O)O)OCC3` (configuration not stated) was “inactive”.
The value for `O=C(O)Cc1ccccc1Oc1ccc(Cl)cc1Cl` was “inactive”; that for `CCCCOC(=O)c1ccccc1C(=O)OCC(CC)CCCC` (configuration not stated) was “inactive”.
The value for `O=c1c(O)c(-c2ccc(O)cc2O)oc2cc(O)cc(O)c12` was “inactive”; that for `C[C@H](CCC(=O)O)[C@H]1CC[C@H]2[C@@H]3CC[C@@H]4C[C@H](O)CC[C@]4(C)[C@H]3C[C@H](O)[C@]12C` was “inactive”.
